Compounds with a hit are over-represented: about 8.1% of the library has one in this group of screens.
VP16 counter = counter-screen for ROR gamma inhibitors: Gal4-VP16 reporter. Drosophila S2 Gal4-VP16 UAS-luciferase, luminescence, 20 h. Potency, µM (doses to about 53.6 µM), for inactives: at the top dose activity, negative = inhibition, most hits filed as inhibitors. 310,000 compounds, 3.5% hits. AID 2546;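 further: Gal4-VP16 expression switched on by copper sulfate through the metallothionein promoter; on the % scale 0 is the no-effect control and ±100 the full control effect; nearly all actives have a fitted effect of over 50% in size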
ClpP mod = qHTS Assay for Activators of ClpP | AID 651965, 2013 | purified B. subtilis ClpP, FRET peptide cleavage, 20 min | ATP-dependent Clp protease proteolytic subunit (Bacillus subtilis (strain 168)), P80244 | Potency, µM (series often up to 57.5 µM), inactives show top-dose activity change, negative = active | 340,000 compounds, 1.9% hits; active means well fitted falling curve with a large enough effect; inconclusive means small, poorly fitted or top-dose-only effect; inactive means no such curve, though single readings can be large or run the other way; further: the source files actives as falling curves though it sought activators and does not explain the sign; nearly all actives have a fitted effect of over 65% in size
Target sequence (P80244 whole entry, looked up): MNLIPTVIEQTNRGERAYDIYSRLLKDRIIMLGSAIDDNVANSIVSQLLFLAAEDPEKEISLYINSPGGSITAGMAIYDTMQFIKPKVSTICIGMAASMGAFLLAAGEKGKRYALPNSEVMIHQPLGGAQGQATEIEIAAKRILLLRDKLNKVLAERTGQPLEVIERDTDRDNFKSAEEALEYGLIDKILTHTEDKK
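Buffer: 100 mM Tris/HCl pH8, 100 mM KCl, 0.05% low protease BSA, 2.5% glycerol, 0.01% Tween-20. ClpP 10 microg/mL final; 20 min RT; delta FRET normalized to ADEP and DMSO controls.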
Epigenetic reg = epigenetic control regulation, reporter derepression; murine LDR cells, GFP reporter derepression, 30 h; Potency, µM (titrated, usually from 53.9 µM), for inactives: at the highest dose GFP activation, usual class: activators; 280,000 compounds, 0.2% hits; AID 1865; further: % of control where 0% means no effect; nearly all actives have a fitted effect of over 60% in size
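In this reporter-derepression format, murine cells bearing a silenced integrated CMV-GFP locus incubate with test compound (30 h, 37 C), then are washed and imaged; fluorescent objects of 20–120 um count as induced cells.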
RORg inh = blocks mouse ROR gamma transcriptional activity. P51450. Drosophila S2 Gal4-RORgamma UAS-luciferase reporter, 20 h. Potency, µM (doses to about 53.6 µM), without a hit: at the highest dose activity change, negative = inhibition, actives largely listed as inhibitors. 310,000 compounds, 5.4% hits. AID 2551; further: on the % scale 0 is the no-effect control and ±100 the full control effect; nearly all actives have a fitted effect of over 60% in size
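Stable Schneider cell line, Gal4 DNA-binding domain fused to ROR gamma, UAS-luciferase. Cmpd 1 hr RT → CuSO4 700 uM final → 20 hr RT → luciferase reagent 10 min → luminescence.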
Sfp PPTase inh = Sfp phosphopantetheinyl transferase inhibition; 310,000 compounds, 3.5% hits; Biochemical Sfp PPTase activity, qHTS; Q9F4F7; Potency, µM, for inactives: largest response in the series, negative = inhibition, actives largely listed as inhibitors;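 further: the enzyme is Sfp with the accession as filed and its product quenches rhodamine fluorescence; 0% = enzyme reaction without inhibitor and -100% = no enzyme wells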
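Fluorescence-quenching assay with 15 nM Sfp, 5 uM rhodamine-CoA and 12.5 uM BHQ-2-labelled ybbR peptide in pH 7.6 Hepes/MgCl2 buffer. Enzyme was pre-incubated with compound for 15 min at room temperature. Rate was taken from the 30-min fluorescence change (525/598 nm).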
PINK1 modulator = changes PINK1 expression | AID 624263 | 410,000 compounds, 0.2% hits | Potency, µM (doses to about 76.6 µM), inactives show at the highest dose activation (PINK1 increase), hits mostly activators | PINK1 immunofluorescence, high-content cytometry, 24 h; active means well fitted activation curve with a large enough effect; inconclusive means small, poorly fitted or top-dose-only effect; cell line not stated here; further: % of control where 0% means no effect; nearly all actives have a fitted effect of over 65% in size
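A stable cell line was treated with compounds at 5 concentrations for 24 hours, with CCCP as control. PINK1 levels and mitochondrial localization were measured by immunofluorescence with mitochondrial, cell and nuclear markers after fixation, read by laser-scanning cytometry.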
Numbers without * were called inactive; ? = inconclusive; . = no result shown; [ ] = another dose, or the depositor's remark. Unless noted, the call rests on the fitted dose curve; in most records, active means well fitted curve in the direction sought with a large enough effect; inconclusive means small, poorly fitted or top-dose-only effect, or another doubt; inactive means no such curve, though single readings can be large; an effect the other way counts as inactive or inconclusive. Potency means the concentration at half of the fitted maximal effect.

SMILES	VP16 counter	ClpP mod	Epigenetic reg	RORg inh	Sfp PPTase inh	PINK1 modulator
CCCCCCSc1cc(-c2nc3cc(C)ccn3c2NCCCC)ccc1OC	.	16µM*	.	.	.	?
CCC(C)(C)c1ccc(OCCCC[n+]2ccc(C)cc2)c(C(C)(C)CC)c1	?	0%	5%	?	40µM*	-3%
CC(=O)N1c2ccc(S(=O)(=O)NCCc3cccc(C)c3)cc2CC1C (stereo not drawn)	.	-1%	-1%	.	.	1%
O=C(NNC(=O)c1ccccc1C(=O)O)c1ccc(O)cc1	?	.	-1%	0.32µM*	6%	-3%
Cc1ccc(-c2nnc(N3CCC(C)CC3)c3ccccc23)cc1C	18µM*	.	-1%	20µM*	-17%	-1%
Cc1cc(Nc2cc(Cl)ccc2C)n2nc(Cc3ccccc3)nc2n1	.	1%	-3%	.	.	2%
O=C(Nc1ccccc1-c1nc2ccccc2s1)c1cc(Cl)cc(Cl)c1	.	0%	0%	.	.	4%
C=CCNC(=S)Nc1ccc(N(C)C)cc1	?	.	-2%	11µM*	10%	1%
O=C(Nc1nc(-c2ccccc2)cs1)c1cccnc1	14%	-1%	0%	13%	9%	-1%[38.3 µM]
COC(=O)C1=C[C@@H](C(=O)OC)[C@@H]2C3=C(C(=O)C2(C)C)[C@H](c2ccccc2)[C@@H]2C(=O)N(c4ccccc4)C(=O)[C@@H]2[C@@H]3C1	0%	.	.	14%	-2%	.
CCc1ccccc1NC(=O)c1cccc(NC(=O)/C=C/c2ccco2)c1	9%	0%	1%	44%	20µM*	-2%
Cc1ccc2[nH]c(O)c(N=Nc3ccccc3C)c2c1	-4%	.	.	-23%	35µM*	-1%
O=C1/C(=C/c2cccnc2)SC(=S)N1Cc1ccco1	.	-5%	.	.	.	6%
CCOC(=O)C1CCN(C(=O)c2cc3cc4cc(OC)ccc4nc3o2)CC1	2%	18µM*	-1%	-25%	8%	-1%
CC1(C)CC(=O)C(C(C2=C(O)CC(C)(C)CC2=O)c2cccs2)C(=O)C1 (stereo not drawn)	11%	1%	1%	?	22µM*	4%
CC(=O)Nc1ccc(NC(=O)C2Cc3ccccc3N2C(=O)c2ccccc2)cc1 (stereo not drawn)	.	10%	-4%	.	.	0%
CCOC(=O)c1c(C)[nH]c2cc(Br)c(O)cc12	1%	-2%	6%	?	-19%	2%
Cc1cc2c(cc(C(=O)N3CCC(C(=O)N4CCCC4)CC3)n2Cc2c(F)cccc2Cl)o1	-6%	0%	-4%	12%	50µM*	0%
CCC1CCCCN1C(=S)NC(=O)c1ccc([N+](=O)[O-])cc1 (stereo not drawn)	0.28µM*	1%	?	0.25µM*	-7%	0%
O=C1c2ccccc2CN1CCNC(=S)NC1CCCCC1	-25%	-1%	0%	18µM*	16%	0%
CC1CCN(S(=O)(=O)c2cccc(C(=O)Nc3nccs3)c2)CC1	?	0%	-2%	11µM*	20%	3%[38.3 µM]
CCOc1sc2nc(C)n(CC(=O)Nc3cccc(C)c3)c(=O)c2c1C	.	-1%	0%	.	.	2%
CCN(CC)S(=O)(=O)c1ccc(N=Nc2c(C)[nH]n(C(N)=S)c2=O)cc1	0.013µM*	1%	0%	0.05µM*	79µM*	0%
Cc1ccc(-n2ncc3c(N(CCO)Cc4ccccc4)ncnc32)cc1	.	?	-1%	.	.	3%
Cc1cccc(NC(=O)c2sc3nc(-c4ccc(F)cc4)cn3c2C)n1	-12%	-14%	7%	3%	50µM*	20%
COCC(C)NC(=S)NCCc1ccc(Cl)cc1Cl (stereo not drawn)	3.5µM*	0%	13%	1µM*	20%	7%
